Results from PubChem BioAssay (NCATS).
Inconclusive results are not listed. Entries that show only a call come without a potency. Activity calls are given as the source filed them. Unless noted, the call rests on the fitted dose curve.

Tests used:
[1] = qHTS for Inhibitors of the Functional Ribonucleoprotein Complex (vRNP) of Lassa (LASV) Arenavirus: LASV Primary Screen - GLuc reporter signal (AID 1347082; calls by dose curve; tested in HEK293 reporter line; further: nearly all actives have a fitted effect of over 60% in size; further: potency means the concentration at half of the fitted maximal effect)
[2] = qHTS for Inhibitors of the Functional Ribonucleoprotein Complex (vRNP) of Lassa (LASV) Arenavirus: Viability assay - alamar blue signal for LASV Primary Screen (AID 1347083; calls by dose curve; tested in HEK293 reporter line; further: nearly all actives have a fitted effect of over 80% in size; further: potency means the concentration at half of the fitted maximal effect)
[3] = qHTS for Inhibitors of the Functional Ribonucleoprotein Complex (vRNP) of Lymphocytic Choriomeningitis Arenaviruses (LCMV): Viability assay - alamar blue signal for LCMV Primary Screen (AID 1347085; calls by dose curve; tested in HEK293 reporter line; further: nearly all actives have a fitted effect of over 80% in size; further: potency means the concentration at half of the fitted maximal effect)
[4] = Confirmatory qHTS to identify inhibitors of SARS-CoV-2 cell entry (AID 1645844); further: potency means the concentration at half of the fitted maximal effect; nearly all actives have a fitted effect of over 45% in size
Method in brief: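 HEK293-ACE2 cells (Expi293F stably expressing human ACE2) were pretreated with compounds for 1 hr at 37C, then infected with MLV-based particles carrying Wuhan-Hu-1 spike (C-terminal 19-aa truncation). Luciferase luminescence read after 48 hr; normalized to spike PP (100%) and bald PP (0%).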

[5] = Primary qHTS to identify inhibitors of SARS-CoV-2 cell entry (AID 1645846); conditions: activity change, negative = inhibition: at 57.1 µM (top of the series) unless noted; further: nearly all actives have a fitted effect of over 45% in size; further: potency means the concentration at half of the fitted maximal effect
Method in brief: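 Using luciferase-reporting pseudoviruses carrying Wuhan-Hu-1 spike, the screen tracks entry into stably ACE2-expressing cells over 48 hr. Activity is expressed relative to spike particles versus particles lacking any fusion protein.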

[6] = VSVG counterscreen qHTS to identify inhibitors of SARS-CoV-2 cell entry (AID 1645847); further: potency means the concentration at half of the fitted maximal effect; nearly all actives have a fitted effect of over 65% in size
Method in brief: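 Entry of VSV-G pseudotyped particles into human ACE2-expressing HEK293 cells was measured by luciferase luminescence 48 h after infection, with compound added 1 h beforehand.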

CRL-7250 = normal cell line; experiment: qHTS assay to identify novel small-molecules to repurpose for Merkel cell carcinoma treatment (AID 1296009; active means well fitted curve in the direction sought with a large enough effect; an effect the other way counts as inactive or inconclusive; further: nearly all actives have a fitted effect of over 60% in size); conditions: MCC and control cell lines, CellTiter-Glo viability, 72 h; series mostly up to 92 µM
Method in brief: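 qHTS format: cells treated with library compounds in DMSO across 8 (NPC) or 11 (MIPE) concentrations. Readout after 72 hr at 37 degree celsius was CellTiter-Glo luminescence.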

[7] = target: Nucleoprotein (Lymphocytic choriomeningitis virus (strain Armstrong)) (UniProt P09992); experiment: qHTS for Inhibitors of the Functional Ribonucleoprotein Complex (vRNP) of Lymphocytic Choriomeningitis Arenaviruses (LCMV): LCMV Primary Screen - GLuc reporter signal (AID 1347086); further: nearly all actives have a fitted effect of over 70% in size; further: potency means the concentration at half of the fitted maximal effect
Nucleoprotein (Lymphocytic choriomeningitis virus (strain Armstrong)), sequence (P09992 whole entry, looked up): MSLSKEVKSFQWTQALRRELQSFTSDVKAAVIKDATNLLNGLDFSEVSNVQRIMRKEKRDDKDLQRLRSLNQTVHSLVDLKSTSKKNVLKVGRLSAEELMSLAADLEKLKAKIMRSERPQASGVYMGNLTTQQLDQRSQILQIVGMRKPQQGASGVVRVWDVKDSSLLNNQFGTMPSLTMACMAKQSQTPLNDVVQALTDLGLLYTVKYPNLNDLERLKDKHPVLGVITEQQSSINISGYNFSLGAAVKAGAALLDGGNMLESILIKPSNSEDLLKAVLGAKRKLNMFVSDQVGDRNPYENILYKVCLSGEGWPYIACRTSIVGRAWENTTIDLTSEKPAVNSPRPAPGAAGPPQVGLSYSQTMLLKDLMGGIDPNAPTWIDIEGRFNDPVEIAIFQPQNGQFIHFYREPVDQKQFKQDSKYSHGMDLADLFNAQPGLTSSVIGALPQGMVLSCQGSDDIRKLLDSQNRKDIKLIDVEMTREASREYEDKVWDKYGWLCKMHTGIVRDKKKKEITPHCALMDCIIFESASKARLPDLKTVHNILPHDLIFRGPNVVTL

[8] = Cytotoxicity counterscreen for inhibitors of SARS-CoV-2 cell entry (AID 1645845); further: nearly all actives have a fitted effect of over 50% in size
Method in brief: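 Expi293F/hACE2 cells seeded overnight; cpd pin-transferred in DMSO, 1 h preincubation, + media, 48 h 37 C 5% CO2; ATPLite 1step luminescence; normalized to cells and no cells.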

[9] = target: Alpha-galactosidase (Coffea arabica) (UniProt Q42656); experiment: Counterscreen for Glucocerebrosidase Inhibitors: qHTS Assay for Coffee Bean alpha-Galactosidase at pH 4.5 (AID 957; active means well fitted curve in the direction sought with a large enough effect; an effect the other way counts as inactive or inconclusive)
Alpha-galactosidase (Coffea arabica), sequence (Q42656 whole entry, looked up): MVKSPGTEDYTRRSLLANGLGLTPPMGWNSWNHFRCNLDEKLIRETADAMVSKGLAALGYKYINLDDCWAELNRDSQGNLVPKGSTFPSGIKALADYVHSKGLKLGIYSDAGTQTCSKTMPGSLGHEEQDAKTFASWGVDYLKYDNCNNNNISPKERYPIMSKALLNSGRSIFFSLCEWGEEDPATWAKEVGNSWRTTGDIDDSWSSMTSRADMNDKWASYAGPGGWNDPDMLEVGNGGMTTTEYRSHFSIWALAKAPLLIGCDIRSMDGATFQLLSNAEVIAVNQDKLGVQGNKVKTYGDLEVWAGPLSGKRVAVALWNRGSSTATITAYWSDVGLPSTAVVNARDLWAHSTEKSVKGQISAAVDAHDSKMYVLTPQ
Method in brief: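 Coffee bean enzyme (2 nM) with 80 uM 4-methylumbelliferyl alpha-D-galactopyranoside in 50 mM citric acid, 0.005% Tween-20, pH 4.5, 20 min at room temperature; compounds 0.7 nM–77 uM. Stopped at pH 10, fluorescence 365/440 nm; AC50 from Hill fits.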

[10] = target: Alpha-galactosidase (Coffea arabica) (UniProt Q42656); experiment: Counterscreen for Glucocerebrosidase Inhibitors: qHTS Assay for Coffee Bean alpha-Galactosidase at pH 5.9 (AID 998; active means well fitted curve in the direction sought with a large enough effect; an effect the other way counts as inactive or inconclusive)
Method in brief: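 Green coffee bean enzyme (2 nM final) was incubated with compounds (0.7 nM–77 uM) and 4-methylumbelliferyl alpha-D-galactopyranoside (80 uM) in citrate buffer pH 5.9, 20 min at room temperature. High-pH stop; fluorescence 365/440 nm; AC50 from Hill fits.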

[11] = qHTS profiling of the MIPE4 collection as inhibitors of Plasmodium falciparum (3D7) proliferation (AID 743344; call rule not given here); conditions: P. falciparum 3D7 in erythrocytes, SYBR Green DNA fluorescence, 72 h; at 28.5 µM (top of the series) unless noted
Method in brief: (§1)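 Erythrocytes infected with P. falciparum (0.3% parasitemia, 2.5% hematocrit) incubated with compounds 72 h at 37 C, 5% CO2. Lysis with saponin/Triton buffer containing SYBR Green I, overnight at room temperature in the dark; DNA fluorescence (485/535 nm) normalised to 0.29 uM artemisinin and DMSO.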

[12] = qHTS profiling of the MIPE4 collection as inhibitors of Plasmodium falciparum (DD2) proliferation (Rep 2) (AID 743346; call rule not given here); conditions: P. falciparum Dd2 in erythrocytes, SYBR Green DNA, 72 h; at 28.5 µM (top of the series) unless noted
Method in brief: as §1

[13] = qHTS profiling of the MIPE4 collection as inhibitors of Plasmodium falciparum (HB3) proliferation (AID 743347; call rule not given here); conditions: P. falciparum HB3 in erythrocytes, SYBR Green DNA, 72 h; at 28.5 µM (top of the series) unless noted
Method in brief: as §1

Q: With Nc1ccc(C(=O)Nc2cccc(-c3nc(N4CCOCC4)c4oc5ncccc5c4n3)c2)cn1 as the compound, how does the Potency [1] read?
A: inactive

Q: And the Potency [2]?
A: 1.22 µM (active)

Q: What about the Potency [3] of the same compound?
A: 0.968 µM (active)

Q: What about the Potency [4] of the same compound?
A: 0.192 µM (active)

Q: What about the Potency [5] of the same compound?
A: 0.891 µM (active)

Q: What about the Potency [6] of the same compound?
A: 0.0048 µM (active)

Q: And the Potency (CRL-7250)?
A: inactive

Q: Which Potency [2] does the source give for COc1cc(N2CCC(C(N)=O)CC2)ccc1Nc1nc(N)c(Cl)c(Nc2ccccc2S(=O)(=O)C(C)C)n1 here?
A: 12.2 µM (active)

Q: And the Potency [3]?
A: 1.72 µM (active)

Q: What about the Potency [7] of the same compound?
A: 0.769 µM (active)

Q: And the Potency (CRL-7250)?
A: inactive

Q: Which results are given for Cc1cc2nc3c(=O)[nH]c(=O)nc-3n(CC(O)C(O)C(O)CO)c2cc1C (stereo not given)?
A: Potency [1]: inactive; Potency [2]: inactive; Potency [8]: inactive; Potency [5]: inactive; Potency (CRL-7250): inactive

Q: Which results are given for CN(C)C(=O)[C@H](O)[C@H](Cc1ccccc1)NC(=O)c1cc2cc(Cl)ccc2[nH]1?
A: Potency [1]: inactive; Potency [3]: inactive; Potency [7]: inactive; Potency [8]: inactive; activity change, negative = inhibition [5]: -8.95%; Potency (CRL-7250): inactive

Q: What does the source list for CC(C)(OCc1nn(Cc2ccccc2)c2ccccc12)C(=O)O?
A: Potency [1]: inactive; Potency [8]: inactive; Potency (CRL-7250): inactive

Q: Which Potency [1] does the source give for CCOc1ccccc1OCCNC(C)Cc1ccc(OC)c(S(N)(=O)=O)c1 (stereo not given) here?
A: inactive

Q: And the Potency [2]?
A: inactive

Q: What about the Potency [7] of the same compound?
A: inactive

Q: And the Potency (CRL-7250)?
A: inactive

Q: With NC1=N[C@@]2(c3cc(NC(=O)c4ccc(F)cn4)ccc3F)COC[C@@H]2CS1 as the compound, how does the Potency [2] read?
A: 17.2 µM (active)

Q: What about the Potency [3] of the same compound?
A: 19.3 µM (active)

Q: What about the Potency (CRL-7250) of the same compound?
A: inactive

Q: Which results are given for CN(C)CC[C@H](c1ccc(Cl)cc1)c1ccccn1?
A: outcome [9]: inactive; outcome [10]: inactive; Potency [1]: inactive; Potency [3]: inactive; Potency [7]: inactive; Potency (CRL-7250): inactive

Q: With O=C1NC(=O)C(=Cc2cccc(C(F)(F)F)c2)S1 as the compound, how does the Potency [2] read?
A: 13.7 µM (active)

Q: What about the Potency (CRL-7250) of the same compound?
A: inactive

Q: For CC1(C)CC(O)CC(C)(C)N1[O], which parasite growth, % of DMSO control [11] is on record?
A: 99.3%

Q: What about the parasite growth, % of control (lower = inhibition) [12] of the same compound?
A: 73%

Q: What about the growth, % of control [13] of the same compound?
A: 60.2%

Q: And the Potency [1]?
A: inactive

Q: What about the Potency [2] of the same compound?
A: inactive

Q: And the Potency [7]?
A: inactive

Q: And the Potency (CRL-7250)?
A: inactive

Q: Which Potency [1] does the source give for COC(=O)[C@H](CCCN=C(N)N)NS(=O)(=O)c1ccc(C)cc1 here?
A: inactive

Q: And the Potency [3]?
A: 17.2 µM (active)

Q: What about the Potency [8] of the same compound?
A: inactive

Q: And the activity change, negative = inhibition [5]?
A: -0.183%

Q: And the Potency (CRL-7250)?
A: inactive

Q: With C[C@@H]1[C@H](C)CC[C@]2(C(=O)O)CC[C@]3(C)C(=CC[C@@H]4[C@@]5(C)CC[C@H](O)C(C)(C)[C@H]5CC[C@]43C)[C@@H]12 as the compound, how does the Potency [1] read?
A: inactive

Q: And the Potency [2]?
A: 35.2 µM (active)

Q: And the Potency [7]?
A: inactive

Q: And the Potency (CRL-7250)?
A: inactive

Q: With Nc1ncnc2c1ncn2[C@@H]1O[C@@H](CO)[C@H](O)[C@H]1O as the compound, how does the Potency [1] read?
A: inactive

Q: What about the Potency [2] of the same compound?
A: inactive

Q: What about the Potency [7] of the same compound?
A: inactive

Q: What about the Potency (CRL-7250) of the same compound?
A: inactive

Q: What does the source list for Nc1ncnc2ccccc12?
A: Potency [2]: 15.3 µM (active); Potency [3]: 12.2 µM (active); Potency [7]: 24.3 µM (active); Potency [8]: inactive; activity change, negative = inhibition [5]: 2.32%; Potency (CRL-7250): inactive

Q: With COc1ccc(-c2cc(=O)c3c(O)cc(O)cc3o2)cc1O as the compound, how does the Potency [1] read?
A: 24.3 µM (active)

Q: What about the Potency [7] of the same compound?
A: 24.3 µM (active)

Q: What about the Potency [8] of the same compound?
A: inactive

Q: And the Potency [5]?
A: inactive

Q: What about the Potency (CRL-7250) of the same compound?
A: inactive

Q: What does the source list for CS(=O)(=O)c1ccc(-c2cnc(N)c(C(=O)Nc3ccccc3)n2)cc1?
A: Potency [1]: inactive; Potency [7]: inactive; Potency [8]: inactive; Potency (CRL-7250): inactive
